Data on 37 molecules can be found in PubChem BioAssay (NCI).

The panel holds about 83,000 compounds, 20% with a hit somewhere; the sample as a whole holds those more often.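 Treatment: one concentration, 48 hours, 96-well format. Scoring: percent growth, with anything below 10 considered active.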 A number with no mark means an inactive call. Active and inactive are the calls of the source.

In this assay the test system is HL-60(TB) leukemia. Put plainly: NCI-60 one-dose screen, 48 h (100 = growth as untreated, 0 = no growth, -100 = all killed). The settings on record: 10 µM unless noted.
On to `O=C(O)c1ccc(NCc2cn(-c3ccc(C(F)(F)F)cc3)nc2-c2ccc(C(=O)O)cc2)cc1`, for which the growth was 104%. With `CCOC(=O)c1cc(-c2ccc(OC)cc2)[nH]c1NNC(=O)CCOC` the figure was 90.8%.

Regarding `COc1cc(CN(c2ccc(C)cc2)C2OC(=O)c3ccccc32)cc(OC)c1OC` (configuration not stated), the growth was -30.4% (active). `COC(=O)c1cnc2c(c1)Oc1ccc(Cl)cc1-c1cc(C)nn1-2`: the growth is 95.9%.

As to `Cc1cccc(C)c1NC(=O)c1sc2nc3c(cc2c1N)C(=O)CCC3`, the growth was 104%. As for `COC(=O)C1CC(=O)N(C(=O)Nc2ccc(Cl)cc2Cl)C1` (configuration not stated), the growth was 97.8%.

Take `O=C(CSc1nnc2sc(Nc3cccc(Cl)c3)nn12)c1ccc(F)cc1`: the growth is 82.7%. Turning to `C/C(CCC(=O)O)=N/Nc1ccc([N+](=O)[O-])cc1`, the growth was 31.9%.

On to `Cc1cnc([C@]23CC[C@@H](C)[C@H](C)[C@H]2C2=CC[C@@H]4[C@@]5(C)Cc6c([nH]c7ccccc67)C(C)(C)[C@@H]5CC[C@@]4(C)[C@]2(C)CC3)o1`, for which the growth is 38.2% [100 µM]. In the case of `CN(C)CCCN1c2ccccc2CCc2ccc(Cl)cc21` it was 80.2%; in that of `O=C(NC(Cc1ccccc1)C(=O)CCl)OCc1ccccc1` (configuration not stated), 39.8%; in that of `FC(F)(F)c1ccc2c(c1)Sc1ccccc1N2`, 72.6%.

For `Cc1cnc(C(=O)Nc2nc3ccc(S(=O)(=O)Nc4ccc(C5(C(F)(F)F)CC5)cc4)cc3[nH]2)cn1`, the growth is -25.1% (active). In the case of `COc1cc(-c2c(C#N)c(-c3cccs3)nc3c2c(-c2ccccc2)nn3-c2ccccc2)ccc1O`, the growth is 99.3%. As to `Cc1ccc2c(c1)C(=O)/C(=C/c1ncc([N+](=O)[O-])n1C)O2`, the growth was -13% (active). As to `O=C(N/N=C/c1ccc(Cl)cc1)c1[nH]c2ccc(Cl)cc2c1-c1ccccc1`, the growth was 13%. In the case of `COc1cc2ncnc(Nc3ccc(OCc4cccc(F)c4)c(Cl)c3)c2cc1NC(=O)C1CCCC1` it was 99%; in that of `COc1ccc(C2CC(c3cc(OC)c(OC)c(OC)c3)=NN2c2ccc(S(N)(=O)=O)cc2)cc1` (configuration not stated), 2.23% (active); in that of `Cc1ccc(C)n1-c1ccsc1C(=O)NNC(=O)CCl`, 104%. In the case of `COc1ccc(-c2nc(SCCC(C)C)nc(N/N=C\c3cccc(Cl)c3)c2C#N)cc1` it was 82%.

For the molecule `COc1ccc(-c2nc(SCC(=O)Nc3ccc(C(=O)/C=C/c4ccc(Cl)cc4)cc3)[nH]c(=O)c2C#N)cc1`, the growth is 105%. On to `C=CC(=O)N[C@@H](Cc1ccc(-c2cc(Cl)cc(Cl)c2)cc1)[C@@H](O)[C@H](O)C(=O)O`, for which the growth was 95.9%. With `Oc1ccc(Nc2ccccc2)cc1` the figure was 66.5%; with `O=C1/C(=C/c2ccc3c(c2)OCO3)SC(=S)N1C1c2ccccc2Oc2ccccc21`, 86.1%; with `C=C1C(=O)O[C@H]2[C@H]1CC/C(Cn1cc(-c3cccc(Cl)c3)nn1)=C\CC[C@@]1(C)O[C@@H]21`, -24.9% (active). With `O=C(CC(=O)c1cccc(Cl)c1)c1cccc(Cl)c1` the figure was 4.17% (active). In the case of `Clc1ccc(Nc2nccc(Nc3ccc4[nH]ncc4c3)n2)cc1` it was 51.5%; in that of `Cc1ccc2nc(SCn3nnc4ccccc4c3=O)[nH]c2c1`, 80.3%. Turning to `CC(C)(Sc1cc(C(C)(C)C)c(OC(=O)CCCC(=O)O)c(C(C)(C)C)c1)Sc1cc(C(C)(C)C)c(OC(=O)CCCC(=O)O)c(C(C)(C)C)c1`, the growth was -22.6% (active). With `Cc1csc(-c2nnc(Nc3ccc(Oc4ncccc4-c4ccnc(N)n4)cc3)c3ccccc23)c1` the figure was 12.9%; with `O=C1OCC2=C1C(c1ccc(Cl)c(Cl)c1)c1cc3c(cc1N2CCO)CCC3` (configuration not stated), -13.1% (active). With `NC(=N\N=C/c1cccc([N+](=O)[O-])c1)/C(N)=N\N=C/c1cccc([N+](=O)[O-])c1` the figure was 104%; with `CCCCNC(=O)c1ccccc1C`, 84.4%; with `O=C(Nc1ccc(Nc2ccncc2)cc1)c1ccc(C(=O)Nc2ccc(Nc3ccncc3)cc2)cc1`, 23%. As for `Nc1ncc(-c2cnn(C3CCNCC3)c2)cc1-c1nc2ccccc2o1`, the growth is -55.5% (active). For `COc1ccc(-c2cc(C(=O)Nc3nc4cc(C)c(C)cc4s3)nc3cc(-c4ccccc4)nn23)cc1OC`, the growth was 98.2%.

As for `COc1c(C(=O)Nc2ccc(C)c(Br)c2)ccc2ccccc12`, the growth is 91.2%.
